CYP2C9 act: activators of human CYP2C9 | P11712 | recombinant CYP2C9, luciferin-H conversion, luminescence; active compounds read high; factor 1 = untreated enzyme, 0 = blocked | activation factor at 5 µM | 96,000 compounds, 1.4% hits;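 active means activation factor of 2 or more for CYP2C9 at a 5 µM dose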
CYP2C9 inhib: inhibitors of human CYP2C9 | P11712 | CYP2C9 Supersomes, luciferin-H conversion, luminescence | inhibition, % at 5 µM | 96,000 compounds, 20% hits | AID 777;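 active means blocking of liver enzyme CYP2C9 beyond about 50% at 5 µM, limit read from the data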
CYP2C19 activ: activators of human cytochrome P450 2C19 | P33261 | recombinant CYP2C19, luciferin-H EGE luminescence; active compounds read high; 0 = fully inhibited enzyme, 1 = untreated enzyme | activation factor at 5 µM | 96,000 tested, under 10 active;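 active means activation factor of at least 2 at 5 µM in the primary screen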
Target sequence (P33261 whole entry, looked up): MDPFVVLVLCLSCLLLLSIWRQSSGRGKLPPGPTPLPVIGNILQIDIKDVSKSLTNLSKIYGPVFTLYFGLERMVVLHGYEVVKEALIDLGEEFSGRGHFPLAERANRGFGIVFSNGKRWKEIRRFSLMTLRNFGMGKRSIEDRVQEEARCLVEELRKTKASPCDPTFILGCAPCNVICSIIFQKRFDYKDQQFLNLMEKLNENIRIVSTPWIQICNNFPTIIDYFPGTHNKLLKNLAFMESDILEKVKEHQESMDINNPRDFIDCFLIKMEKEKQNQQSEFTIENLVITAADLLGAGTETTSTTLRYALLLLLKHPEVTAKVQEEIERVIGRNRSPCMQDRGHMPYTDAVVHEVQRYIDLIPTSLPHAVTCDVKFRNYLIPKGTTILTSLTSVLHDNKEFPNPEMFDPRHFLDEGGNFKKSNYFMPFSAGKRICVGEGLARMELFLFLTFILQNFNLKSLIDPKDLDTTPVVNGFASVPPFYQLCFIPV
CD11b adhes enh: increases human CD11b/CD18 adhesion to fibrinogen | P05107+P11215 | K562 CD11b/CD18 adhesion to fibrinogen, ATPlite luminescence | activation, % at 10 µM | 93,000 compounds, 0.07% hits;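 active means 10 µM primary screen giving 50% or more activity, confirmed by 40% or more on retest at that dose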
CYP2C19 inh: human CYP2C19 inhibition; P33261; CYP2C19 Supersomes, luciferin-H EGE luminescence, 30 min; inhibition, % at 5 µM; 96,000 compounds, 21% hits; AID 778;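 active means CYP2C19 inhibition above a set limit at 5 µM in the primary screen, cut at about 50% in these data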
CD11b adhes inh: blocks human CD11b/CD18 adhesion to fibrinogen | inhibition, % at 10 µM | K562 CD11b/CD18 adhesion to fibrinogen, ATPlite luminescence; Mn2+ added to activate the integrin | AID 1497 | 93,000 compounds, 0.54% hits;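 active means primary inhibition of 50% or more at 10 µM, then 40% or more on retest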
Of the large screens only hits and unclear results are named; the others gave an inactive call. Shown are actives, neighbours in structure and some others; about 28% of the full set was active somewhere.

CCC(C)(C)n1nnnc1C(c1ccncc1)N1CCC(Cc2ccccc2)CC1 (stereo unspecified)	CYP2C9 inhib 90.7, CYP2C19 inh 89.8
O=C(c1ccccc1C(F)(F)F)N1CCN(S(=O)(=O)c2ccccc2)CC1	CYP2C19 inh 87.0
O=C(NCCc1ccccc1)c1cnn2c(C(F)F)cc(C3CC3)nc12	CYP2C19 inh 87
O=C1NC(Nc2nccs2)(C(F)(F)F)C(=O)N1CCc1ccccc1 (stereo unspecified)	CYP2C9 inhib 85, CYP2C19 inh 89
O=C(Nc1ccc(OCc2ccccc2)cc1)c1cccnc1	none
Cc1ccc(N2CCCCn3c2nc2c3c(=O)n(CC(=O)O)c(=O)n2C)cc1	none
COc1ccc(-n2sc3c(c2=S)-c2cc(OC)ccc2NC3(C)C)cc1	CYP2C9 inhib 82
CCOC(=O)c1nnc(-c2ccc(C)cc2)nc1Sc1cccc(Cl)c1	none
O=C(NCC1CCCO1)c1c(O)c2c([nH]c1=O)CCCC2 (stereo unspecified)	none
COc1c(S(=O)(=O)n2nc(C)cc2C)ccc(Cl)c1Cl	CYP2C9 act 2.3, CYP2C19 inh 52
CCNc1nc(OCCNS(=O)(=O)c2cc(C)ccc2C)nc(N(C)C)n1	CYP2C19 inh 57.6
COC(=O)c1ccc(CSc2nnc(-c3ccncc3)o2)o1	CYP2C9 inhib 76, CYP2C19 inh 91
C=CCSc1nnnn1-c1ccc(OC)cc1	CYP2C9 inhib 66, CYP2C19 inh 98
CCC(=O)c1ccccc1OCCN1C(=O)NC(C)(C)C1=O	CYP2C9 inhib 66.6, CYP2C19 inh 75.0
COc1ccccc1OCC(=O)NCc1cccs1	CYP2C19 inh 59
O=C(NC1CCS(=O)(=O)C1)c1ccc(-c2ccc(Br)cc2)o1 (stereo unspecified)	none
CC(=O)N1CCN(C(=S)c2ccc([N+](=O)[O-])cc2)CC1	CYP2C19 inh 50.7
c1ccc(-n2cnnc2SCc2nc3ccccc3s2)cc1	none
CCc1cc2c(N3CCCCC3)ncnc2s1	CYP2C9 inhib 65, CYP2C19 inh 87
COc1ccc(OCCCC(=O)NC(C)c2ccccc2)cc1 (stereo unspecified)	CYP2C19 inh 56.9
CCN=C1SC(CC(=O)NCCc2ccc(OC)c(OC)c2)C(=O)N1CC (stereo unspecified)	none (no result: CD11b adhes enh, CD11b adhes inh)
Cc1ccccc1N=C(NOCc1ccc(Cl)cc1Cl)c1nonc1N	CYP2C9 inhib 70.5
CCOC(=O)CSCc1c(C#N)c2ccccc2n1C	CYP2C19 inh 99.7
CC(=O)c1ccc(N2CCC(c3cc(-c4ccc(Cl)cc4)n[nH]3)CC2)c([N+](=O)[O-])c1	CYP2C9 inhib 57, CYP2C19 inh 56 (no result: CD11b adhes enh, CD11b adhes inh)
CCCCCn1c(CCC(=O)Oc2ccccc2OC)nc2c1c(=O)[nH]c(=O)n2CCCC	none
Cc1ccc(C(C)C)c(OCCN)c1	none
COCCCNC(=O)C1CCN(C(=O)Nc2ccc(Cl)cc2)CC1	none
CS(=O)(=O)N(Cc1ccccc1)c1ccccc1C(=O)O	none
Cc1noc(/C=C/N(C)C)c1S(=O)(=O)N1CCN(c2ccccc2)CC1	none
CCC1CCCCN1c1nc(-c2ccncc2)nc2ccccc12 (stereo unspecified)	CYP2C9 inhib 100.3, CYP2C19 inh 99.3
Cc1c(NC(=O)c2ncn[nH]2)cccc1-c1nc2ccccc2s1	none (no result: CYP2C9 act, CYP2C9 inhib, CYP2C19 activ, CYP2C19 inh)
O=C(NCCCc1ccccc1)c1ccncc1	CYP2C9 inhib 93, CYP2C19 inh 98
CC(C)n1nnnc1-c1cc(Cl)cc(Cl)c1	none (no result: CD11b adhes enh, CD11b adhes inh)
COc1ccc(CCNC(=S)Nc2cccc(C)c2C)cc1	CYP2C19 inh 57.8
CCOC(=O)NC(Nc1ccc(S(N)(=O)=O)cc1)(C(=O)OCC)C(F)(F)F (stereo unspecified)	none
C/C(=N\Nc1ccc([N+](=O)[O-])cc1[N+](=O)[O-])c1ccc(-n2nncc2C(C)(C)C)cc1	none (no result: CYP2C9 act, CYP2C9 inhib, CYP2C19 activ, CYP2C19 inh)
CCCCn1c(CNC(=O)C23CC4CC(CC(C4)C2)C3)nnc1SC(C)CC (stereo unspecified)	none (no result: CYP2C9 act, CYP2C9 inhib, CYP2C19 activ, CYP2C19 inh)
O=C(CCn1c(=O)[nH]c2ccsc2c1=O)NCCc1ccc(Cl)cc1	CYP2C19 inh 70
Clc1ccc(CSc2snnc2-c2ccccc2)c(Cl)c1	none
CCn1c(=O)cc(SCC(=O)N2CCCCC2)c2ccccc21	none

Screens from PubChem BioAssay.
